Measured values as given in PubChem BioAssay (NCATS).
Inconclusive results are not listed. Unmarked numbers belong to inactive results. Calls of active or inactive are those of the source. Calls come from the whole dose curve; as a rule, active = well fitted inhibition curve with a large enough effect; inconclusive = small, poorly fitted or top-dose-only effect; inactive = no such curve, though single readings can be large or run the other way.

What follows are compounds tested against Thioredoxin reductase 1, cytoplasmic (Rattus norvegicus) (UniProt O89049) (assay: qHTS Assay for Inhibitors of Mammalian Selenoprotein Thioredoxin Reductase 1 (TrxR1) (AID 488773; note: nearly all actives have a fitted effect of over 40% in size)). Conditions: purified TrxR1 enzyme activity; Potency: inhibition; series mostly up to 57.1 µM; activity change, negative = inhibition: at the top concentration.
Chain of Thioredoxin reductase 1, cytoplasmic (Rattus norvegicus) (O89049 whole entry, looked up): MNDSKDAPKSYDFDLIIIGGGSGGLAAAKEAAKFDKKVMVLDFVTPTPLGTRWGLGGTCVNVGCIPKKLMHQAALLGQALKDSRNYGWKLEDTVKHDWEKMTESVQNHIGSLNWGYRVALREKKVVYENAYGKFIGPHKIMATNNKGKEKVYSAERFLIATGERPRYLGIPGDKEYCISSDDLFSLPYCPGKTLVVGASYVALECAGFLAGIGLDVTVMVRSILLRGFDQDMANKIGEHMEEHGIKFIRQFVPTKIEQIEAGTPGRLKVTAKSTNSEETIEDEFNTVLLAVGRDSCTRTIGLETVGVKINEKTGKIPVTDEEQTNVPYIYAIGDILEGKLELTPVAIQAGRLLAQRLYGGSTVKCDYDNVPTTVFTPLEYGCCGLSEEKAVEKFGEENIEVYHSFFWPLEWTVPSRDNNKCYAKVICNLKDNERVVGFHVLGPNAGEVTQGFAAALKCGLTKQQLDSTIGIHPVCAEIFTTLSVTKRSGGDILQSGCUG
From the text: The selenoprotein thioredoxin reductase (TrxR; EC 1.8.1.9) is a FAD containing homodimeric pyridine nucleotide-disulfide oxidoreductase with many cellular roles. Together with NADPH and its prime substrate thioredoxin (Trx), the enzyme forms the core of the Trx system. The mammalian Trx system exerts a wide spectrum of functions including redox regulation, antioxidant defense, regulation of transcription factors as well as support of cell growth and replication. Many of these functions involve the reduction of Trx, which may subsequently reduce a number of different substrates including ribonucleotide reductase, peroxiredoxins or NFkB. Mammalian TrxR itself also has a broad substrate specificity, reducing both protein and non-protein substrates, including low molecular weight compounds such as dehydroascorbate, lipoic acid, ubiquinone, and juglone. In addition, several drugs in clinical use for anticancer treatment are indeed known to target TrxR1.
This BioAssay is a validation of an NADPH fluorescence-based, dual-purpose qHTS rTrxR1 assay designed to find potential inhibitors and substrates of rTrxR1. For this particular BioAssay, actives are potential inhibitors. See related BioAssay for substrate data deposition.
Assay protocol: 2 uL of reagents (buffer in column 4 as negative control and 90 nM rTrxR1 in columns 1-3 and 5-48) were dispensed into Greiner black solid-bottom 1,536-well assay plates, followed by 1 uL of NADPH (400 uM final concentration) to each well. The plates were centrifuged at 1000 rpm for 15 seconds and subsequently incubated for 5 min at room temperature (~22 deg C) to allow for rTrxR1 reduction. Compounds (23 nL) were then transferred via Kalypsys pin tool equipped with 1536-pin array (10 nL slotted pins, V&P Scientific, San Diego, CA). In addition, a duplicate 2-fold serial dilution of the control compounds auranofin, a known gold-based TrxR1 inhibitor, and juglone (5-hydroxy-1,4-naphthoquinone), a natural TrxR1 substrate, were pin-transferred to columns 2 and 3, respectively. After incubation for 15 min at room temperature (~22 deg C), 1 uL of selenite (400 uM final concentration) were dispensed to each well. The plate was immediately transferred to a ViewLux high-throughput CCD imager (PerkinElmer), wherein kinetic measurements of NADPH fluorescence (Ex 340 nm, Em 450 nm) were acquired (8 minute kinetic read, see Table 1). Read 1 was utilized to assess the capacity of a compound to serve as an rTrxR1 substrate, i.e. a decrease in NADPH fluorescence compared to the no-compound background is an indication of a substrate behavior for that particular compound. For inhibitory activity of a compound, delta values, computed as the difference in fluorescence intensity between the first and last reads of an 8-minute time kinetic window, were used. All reagents were diluted in an assay buffer consisting of 50 mM Tris-HCl, pH 7.5, 2 mM EDTA, and 0.01% Tween-20.
Throughout the screen, reagent bottle and all liquid lines were made light-tight to minimize reagent degradation. All screening operations were performed on a fully integrated robotic system (Kalypsys, San Diego, CA) containing one RX-130 and two RX-90 anthropomorphic robotic arms (Staubli, Duncan, SC). Library plates were screened starting from the lowest and proceeding to the highest concentration, and a 'double-pinning' step of the highest concentration was required to access higher concentrations of compounds. Vehicle-only plates, with DMSO being pin-transferred to the columns 5-48, were inserted uniformly at the beginning and the end of each library in order to monitor and record any shifts in the background, which can be affected by reagent dispensers or loss in enzyme activity over time. Screening data were corrected, normalized, and concentration-effect relationships were derived by using publicly-available curve fitting algorithms developed in-house (http://ncgc.nih.gov/pub/openhts).
% is set by controls: 0 for no effect and ±100 for the full control effect; potency is the fitted concentration of half-maximal effect.

Row | Compound | activity change, negative = inhibition [%] | Potency
1 | COc1ccc2c(c1)c(CC(=O)O)c(C)n2C(=O)c1ccc(Cl)cc1 | -8.99 | –
2 | Cc1cc(C(C)(C)C)c(O)c(C)c1CC1=NCCN1 | -10 | –
3 | Cc1ccccc1N1C(=O)c2cc(S(N)(=O)=O)c(Cl)cc2NC1C (stereo not given) | -10.8 | –
4 | O=C(C1CCCCC1)N1CC(=O)N2CCc3ccccc3C2C1 (stereo not given) | 3.49 | –
5 | O=C1Cc2cc(CCN3CCN(c4nsc5ccccc45)CC3)c(Cl)cc2N1 | -2.75 | –
6 | Cn1cnc2c1c(=O)[nH]c(=O)n2C | -0.44 | –
7 | CCCNCC(O)COc1ccccc1C(=O)CCc1ccccc1 (stereo not given) | -5.29 | –
8 | COC(=O)Nc1nc2ccc(C(=O)c3cccs3)cc2[nH]1 | -16.8 | –
9 | Cn1c(=O)c2c(ncn2C)n(C)c1=O | 4.55 | –
10 | NC(=O)OCC(COC(N)=O)c1ccccc1 | 3.12 | –
11 | NC(=O)NO | -4.34 | –
12 | NC12CC3CC(CC(C3)C1)C2 | -0.18 | –
13 | O=C(Nc1ccc([N+](=O)[O-])cc1Cl)c1cc(Cl)ccc1O | 4.02 | –
14 | Clc1ccccc1C(c1ccccc1)(c1ccccc1)n1ccnc1 | 1.56 | –
15 | Clc1ccc2c(c1)C(N1CCNCC1)=Nc1ccccc1O2 | -10.7 | –
16 | NCCCCCC(=O)O | 2.56 | –
17 | CC(C)NCC(O)COc1ccc(CCOCC2CC2)cc1 (stereo not given) | -1.06 | –
18 | CC(C)C(=O)Nc1ccc([N+](=O)[O-])c(C(F)(F)F)c1 | 0.275 | –
19 | O=c1c(O)c(-c2ccc(O)c(O)c2)oc2cc(O)cc(O)c12 | -12.2 | –
20 | NC(CO)C(=O)NNCc1ccc(O)c(O)c1O (stereo not given) | – | 4.23 µM (active)

Row | Compound | activity change, negative = inhibition [%] | Potency
21 | COc1cc2nc(N(C)CCCNC(=O)C3CCCO3)nc(N)c2cc1OC (stereo not given) | 15.2 | –
22 | CC(COc1ccccc1)N(CCCl)Cc1ccccc1 (stereo not given) | -18.7 | –
23 | Cc1cn([C@H]2C=C[C@@H](CO)O2)c(=O)[nH]c1=O | -1.99 | –
24 | OCCN(CCO)c1nc(N2CCCCC2)c2nc(N(CCO)CCO)nc(N3CCCCC3)c2n1 | 0.696 | –
25 | CCc1cccc2c3c([nH]c12)C(CC)(CC(=O)O)OCC3 (stereo not given) | 19.8 | –
26 | CC(CCc1ccc(O)cc1)NCCc1ccc(O)c(O)c1 (stereo not given) | -7.38 | –
27 | Cn1ccc2cc3c(cc21)CCN3C(=O)Nc1cccnc1 | -13.7 | –
28 | CN(C)CCCN1c2ccccc2CCc2ccc(Cl)cc21 | 0.349 | –
29 | O=C(c1ccc(OCCN2CCCCC2)cc1)c1c(-c2ccc(O)cc2)sc2cc(O)ccc12 | 8.7 | –
30 | CC12CC3CC(C)(C1)CC(N)(C3)C2 | 3.95 | –
31 | Nc1c2c(nc3ccccc13)CCCC2 | 1.34 | –
32 | COc1ccccc1OCC(O)CN1CCN(CC(=O)Nc2c(C)cccc2C)CC1 (stereo not given) | 5.88 | –
33 | CCC1(C)CC(=O)NC1=O (stereo not given) | -4.56 | –
34 | Cc1cn([C@H]2C[C@H](N=[N+]=[N-])[C@@H](CO)O2)c(=O)[nH]c1=O | -1.95 | –
35 | CN1CCC(=C2c3ccccc3C=Cc3ccccc32)CC1 | 4.06 | –
36 | Cc1ccc(C(=O)Nc2ccc(S(=O)(=O)O)c3cc(S(=O)(=O)O)cc(S(=O)(=O)O)c23)cc1NC(=O)c1cccc(NC(=O)Nc2cccc(C(=O)Nc3cc(C(=O)Nc4ccc(S(=O)(=O)O)c5cc(S(=O)(=O)O)cc(S(=O)(=O)O)c45)ccc3C)c2)c1 | -14.9 | –
37 | CN(C)CCOC(c1ccccc1)c1ccccc1 | 3.01 | –
38 | C[C@](N)(Cc1ccc(O)c(O)c1)C(=O)O | – | 3.77 µM (active)
39 | NCCS(=O)(=O)O | 2.66 | –
40 | CN1CCN(C2=Nc3cc(Cl)ccc3Nc3ccccc32)CC1 | -14.9 | –
